Laboratory results from PubChem BioAssay (NCI).
About 83,000 compounds went through this panel and 20% of them were active in at least one assay; those are over-represented in the sample as a whole.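 Values shown are percent growth following 48 h exposure of cells in 96-well plates to a single concentration of compound; below 10 was considered active.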 Values without a mark were called inactive. The source made the active and inactive calls.

Tests used:
Experiment in all cases: NCI-60 one-dose screen, 48 h (100 = growth as untreated, 0 = no growth, -100 = all killed)
Conditions in all cases: 10 µM unless noted
NCI-H23 lung = system: NCI-H23 lung
NCI-H226 lung = system: NCI-H226 lung
NCI-H322M lung = system: NCI-H322M lung
HOP-62 NSCLC = system: HOP-62 NSCLC
NCI-H460 lung = system: NCI-H460 lung
HOP-92 NSCLC = system: HOP-92 NSCLC
A549/ATCC NSCLC = system: A549/ATCC NSCLC
786-0 renal = system: 786-0 renal
COLO 205 colon = system: COLO 205 colon
DU-145 prostate = system: DU-145 prostate
K-562 leukemia = system: K-562 leukemia
MALME-3M melanoma = system: MALME-3M melanoma
MDA-MB-231 breast = system: MDA-MB-231 breast
RXF 393 renal = system: RXF 393 renal
SF-268 CNS = system: SF-268 CNS
SF-295 CNS = system: SF-295 CNS
SF-539 CNS = system: SF-539 CNS
UACC-257 melanoma = system: UACC-257 melanoma
M14 melanoma = system: M14 melanoma
NCI-H522 lung = system: NCI-H522 lung

SMILES	growth (NCI-H23 lung)	growth (NCI-H226 lung)	growth (NCI-H322M lung)	growth (HOP-62 NSCLC)	growth (NCI-H460 lung)	growth (HOP-92 NSCLC)	growth (A549/ATCC NSCLC)	growth (786-0 renal)	growth (COLO 205 colon)	growth (DU-145 prostate)	growth (K-562 leukemia)	growth (MALME-3M melanoma)	growth (MDA-MB-231 breast)	growth (RXF 393 renal)	growth (SF-268 CNS)	growth (SF-295 CNS)	growth (SF-539 CNS)	growth (UACC-257 melanoma)	growth (M14 melanoma)	growth (NCI-H522 lung)
C=C1C(=O)O[C@@H]2[C@@H]3O[C@@](C)(CC/C=C(\C)CCC[C@@H]2C)[C@H](O)C[C@@H]13	81.6%	65.7%	97.3%	81.2%	89.8%	1.79% (active)	95.3%	79.1%	47.1%	50.1%	18.6%	55.2%	68.2%	27%	67.9%	81.8%	58.3%	67.9%	-1.2% (active)	
O=C1/C(=C/c2ccccc2)Oc2ccc(O)c(I)c21	96.5%	74.9%	94.5%	100%	103%	86%	103%	98.9%	120%	111%	99.5%	101%	81%	108%	82.6%	104%	87.7%	96.6%	98.5%	
S=C(S)NCCc1c[nH]c2ccccc12	99%	66.5%	99.9%	106%	103%	99.2%	99.4%	100%	125%	107%	93.3%	99.1%	91.1%	106%	89.7%	95.7%	101%	104%	95.2%	
CCOC(=O)CN1/C(=N/c2sc3c(c2C(=O)OCC)CCN(C(=O)OCC)C3)SC(=O)/C1=C\C(=O)OC	95.8%	92.2%	98.4%	92.4%	99.9%	74.5%	90.4%		101%	104%	64.2%	101%	89.2%	90.9%	90.8%	98%	93.9%	92.8%	95%	76.4%
CCN(CC)CCOC(=O)C(c1ccccc1)(c1ccccc1)C(C)C	90.2%	92.9%	82.3%	83.2%	92%	77.7%	80%		66.3%	99%	85.7%	95.1%	74.3%	95.6%	86.1%	91.1%	107%	63.2%	106%	86.6%
